# Laboratory results reported in paper PMC7862700, “An all-to-all approach to the identification of sequence-specific readers for epigenetic DNA modifications on cytosine”.
# Columns and labels:
# Experiment in all cases: DAPPL (digital affinity profiling via proximity ligation, sequencing); 10 mM Tris-HCl pH 7.5, 50 mM NaCl, 1 mM DTT, 4% glycerol, room temperature, 30 min; GST-TFs on glutathione beads, 16-mer random dsDNA library, 0.1% formaldehyde crosslink after washing; high values mean tight binding
# [1] = molecular target: T1, FLI1 (Homo sapiens, UniProt Q01543 1-452); details: protein: recombinant; tags: N-terminal GST; dsDNA, one strand shown
# T1 sequence: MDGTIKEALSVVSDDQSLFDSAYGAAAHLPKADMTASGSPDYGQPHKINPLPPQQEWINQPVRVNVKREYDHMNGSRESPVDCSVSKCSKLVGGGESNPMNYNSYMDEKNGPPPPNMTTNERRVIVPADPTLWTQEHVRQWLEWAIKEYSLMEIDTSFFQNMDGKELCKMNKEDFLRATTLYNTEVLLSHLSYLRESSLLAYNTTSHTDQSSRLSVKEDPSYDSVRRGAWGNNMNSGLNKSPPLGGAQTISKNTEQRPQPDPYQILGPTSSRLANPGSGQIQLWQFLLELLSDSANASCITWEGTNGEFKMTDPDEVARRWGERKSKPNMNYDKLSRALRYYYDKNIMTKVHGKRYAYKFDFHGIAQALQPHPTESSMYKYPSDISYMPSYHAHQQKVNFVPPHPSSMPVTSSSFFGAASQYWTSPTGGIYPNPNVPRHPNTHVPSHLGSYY
# Summary of the method: (§1)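 A tag-only sample was pooled with DNA-barcoded human transcription factors that had been expressed in yeast as GST fusions and captured on glutathione beads. The pools were incubated for 30 min at room temperature with 200 nmole of a random double-stranded 16-mer DNA library in Tris/NaCl/DTT/glycerol buffer, then washed, crosslinked with 0.1% formaldehyde, proximity-ligated (BsaI/T4 ligase, 1 h, 37 °C), PCR-amplified and sequenced on an Illumina NextSeq500. Binding signal is each hexamer's read frequency for a factor divided by its frequency for the tag-only sample.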
# [2] = molecular target: T2, ELK1 (Homo sapiens, UniProt P19419 1-428); details: protein: recombinant; tags: N-terminal GST; dsDNA, one strand shown
# T2 sequence: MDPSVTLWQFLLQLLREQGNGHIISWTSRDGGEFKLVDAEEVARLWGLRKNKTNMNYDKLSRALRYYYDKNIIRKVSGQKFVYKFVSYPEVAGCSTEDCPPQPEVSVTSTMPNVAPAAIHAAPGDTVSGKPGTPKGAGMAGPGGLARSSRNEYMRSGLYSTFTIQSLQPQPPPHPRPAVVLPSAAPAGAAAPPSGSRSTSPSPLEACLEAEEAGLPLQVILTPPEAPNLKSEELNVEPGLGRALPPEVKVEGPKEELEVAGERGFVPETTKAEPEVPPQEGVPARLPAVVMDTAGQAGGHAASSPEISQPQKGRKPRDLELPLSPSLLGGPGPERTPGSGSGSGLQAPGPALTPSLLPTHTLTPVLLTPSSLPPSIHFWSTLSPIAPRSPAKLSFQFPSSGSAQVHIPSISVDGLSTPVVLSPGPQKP
# Summary of the method: as §1
# [3] = molecular target: T3, GABPA (Homo sapiens, UniProt Q06546 1-454); details: protein: recombinant; tags: N-terminal GST; dsDNA, one strand shown
# T3 sequence: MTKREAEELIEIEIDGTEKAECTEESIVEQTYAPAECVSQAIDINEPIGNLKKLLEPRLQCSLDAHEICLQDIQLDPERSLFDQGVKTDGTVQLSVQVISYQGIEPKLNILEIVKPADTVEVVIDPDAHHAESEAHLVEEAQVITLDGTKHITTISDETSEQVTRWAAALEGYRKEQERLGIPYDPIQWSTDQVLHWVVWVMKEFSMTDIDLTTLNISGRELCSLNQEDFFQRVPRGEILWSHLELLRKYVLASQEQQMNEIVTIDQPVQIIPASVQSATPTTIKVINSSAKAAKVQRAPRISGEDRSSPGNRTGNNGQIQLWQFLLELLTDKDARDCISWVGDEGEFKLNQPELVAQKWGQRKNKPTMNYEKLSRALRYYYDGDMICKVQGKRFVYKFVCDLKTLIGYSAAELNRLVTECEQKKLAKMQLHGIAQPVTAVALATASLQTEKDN
# Summary of the method: as §1
# [4] = molecular target: T4, ERG (Homo sapiens, UniProt P11308 1-479); details: protein: recombinant; tags: N-terminal GST; dsDNA, one strand shown
# T4 sequence: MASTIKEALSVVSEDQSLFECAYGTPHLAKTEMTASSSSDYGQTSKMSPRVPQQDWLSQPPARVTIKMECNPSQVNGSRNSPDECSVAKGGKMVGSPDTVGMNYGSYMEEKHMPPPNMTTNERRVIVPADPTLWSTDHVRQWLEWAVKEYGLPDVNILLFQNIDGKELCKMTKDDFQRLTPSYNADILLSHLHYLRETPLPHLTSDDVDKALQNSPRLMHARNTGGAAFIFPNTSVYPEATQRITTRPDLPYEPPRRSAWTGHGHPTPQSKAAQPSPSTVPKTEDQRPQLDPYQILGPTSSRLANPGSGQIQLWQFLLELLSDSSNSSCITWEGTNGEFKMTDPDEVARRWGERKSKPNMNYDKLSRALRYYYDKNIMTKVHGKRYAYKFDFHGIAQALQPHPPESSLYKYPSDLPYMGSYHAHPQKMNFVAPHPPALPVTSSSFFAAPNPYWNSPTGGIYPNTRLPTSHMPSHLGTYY
# Summary of the method: as §1
# [5] = molecular target: ELF1 (Homo sapiens, UniProt P32519 1-619); details: protein: recombinant; tags: N-terminal GST; dsDNA, one strand shown
# Summary of the method: as §1
# [6] = molecular target: T5, EHF (Homo sapiens, UniProt Q9NZC4 1-300); details: protein: recombinant; tags: N-terminal GST; dsDNA, one strand shown
# T5 sequence: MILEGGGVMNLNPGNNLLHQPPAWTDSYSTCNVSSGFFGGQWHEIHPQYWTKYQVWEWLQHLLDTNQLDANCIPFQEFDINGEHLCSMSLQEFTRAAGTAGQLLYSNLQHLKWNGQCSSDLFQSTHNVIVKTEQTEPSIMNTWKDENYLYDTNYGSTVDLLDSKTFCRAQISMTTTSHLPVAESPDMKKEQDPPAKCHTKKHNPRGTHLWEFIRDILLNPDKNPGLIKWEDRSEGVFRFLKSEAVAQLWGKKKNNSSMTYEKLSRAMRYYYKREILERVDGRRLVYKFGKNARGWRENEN
# Summary of the method: as §1
# [7] = molecular target: SPI1 (Homo sapiens, UniProt P17947 1-270); details: protein: recombinant; tags: N-terminal GST; dsDNA, one strand shown
# Summary of the method: as §1
# [8] = molecular target: SPIB (Homo sapiens, UniProt Q01892 1-262); details: protein: recombinant; tags: N-terminal GST; dsDNA, one strand shown
# Summary of the method: as §1
# [9] = molecular target: T6, ELK3 (Homo sapiens, UniProt P41970 1-407); details: protein: recombinant; tags: N-terminal GST; dsDNA, one strand shown
# T6 sequence: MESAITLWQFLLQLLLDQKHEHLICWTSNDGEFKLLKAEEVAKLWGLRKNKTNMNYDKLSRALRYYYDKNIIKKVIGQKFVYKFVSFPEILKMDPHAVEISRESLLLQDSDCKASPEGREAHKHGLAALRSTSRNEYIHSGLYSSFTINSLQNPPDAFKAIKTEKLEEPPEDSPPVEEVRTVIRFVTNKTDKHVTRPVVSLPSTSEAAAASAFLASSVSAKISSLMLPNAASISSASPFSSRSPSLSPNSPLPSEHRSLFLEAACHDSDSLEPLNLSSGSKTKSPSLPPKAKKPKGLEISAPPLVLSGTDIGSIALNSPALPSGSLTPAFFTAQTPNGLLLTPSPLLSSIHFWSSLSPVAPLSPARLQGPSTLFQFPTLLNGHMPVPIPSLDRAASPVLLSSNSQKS
# Summary of the method: as §1
# [10] = molecular target: T7, FEV (Homo sapiens, UniProt Q99581 1-238); details: protein: recombinant; tags: N-terminal GST; dsDNA, one strand shown
# T7 sequence: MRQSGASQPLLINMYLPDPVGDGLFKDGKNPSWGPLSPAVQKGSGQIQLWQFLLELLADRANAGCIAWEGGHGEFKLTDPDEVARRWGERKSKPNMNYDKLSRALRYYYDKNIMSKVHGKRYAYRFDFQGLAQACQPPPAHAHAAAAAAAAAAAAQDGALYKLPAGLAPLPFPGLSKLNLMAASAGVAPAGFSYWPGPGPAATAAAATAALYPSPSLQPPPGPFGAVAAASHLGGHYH
# Summary of the method: as §1
# [11] = molecular target: ETV5 (Homo sapiens, UniProt P41161 1-510); details: protein: recombinant; tags: N-terminal GST; dsDNA, one strand shown
# Summary of the method: as §1
# [12] = molecular target: HSF1 (Homo sapiens, UniProt Q00613 1-529); details: protein: recombinant; tags: N-terminal GST; chain copies: 3; dsDNA, one strand shown
# Summary of the method: as §1
# [13] = molecular target: T8, SPIC (Homo sapiens, UniProt Q8N5J4 1-248); details: protein: recombinant; tags: N-terminal GST; dsDNA, one strand shown
# T8 sequence: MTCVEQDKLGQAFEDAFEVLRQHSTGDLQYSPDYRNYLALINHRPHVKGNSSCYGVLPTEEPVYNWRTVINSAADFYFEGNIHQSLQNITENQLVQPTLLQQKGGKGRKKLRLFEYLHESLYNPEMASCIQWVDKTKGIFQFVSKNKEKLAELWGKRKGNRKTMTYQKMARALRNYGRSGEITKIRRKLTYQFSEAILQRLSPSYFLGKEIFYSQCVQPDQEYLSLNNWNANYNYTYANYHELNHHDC
# Summary of the method: as §1
# [14] = molecular target: ELF4 (Homo sapiens, UniProt Q99607 1-663); details: protein: recombinant; tags: N-terminal GST; dsDNA, one strand shown
# Summary of the method: as §1
# [15] = molecular target: T9, ELK4 (Homo sapiens, UniProt P28324-2 1-405); details: protein: recombinant; tags: N-terminal GST; dsDNA, one strand shown
# T9 sequence: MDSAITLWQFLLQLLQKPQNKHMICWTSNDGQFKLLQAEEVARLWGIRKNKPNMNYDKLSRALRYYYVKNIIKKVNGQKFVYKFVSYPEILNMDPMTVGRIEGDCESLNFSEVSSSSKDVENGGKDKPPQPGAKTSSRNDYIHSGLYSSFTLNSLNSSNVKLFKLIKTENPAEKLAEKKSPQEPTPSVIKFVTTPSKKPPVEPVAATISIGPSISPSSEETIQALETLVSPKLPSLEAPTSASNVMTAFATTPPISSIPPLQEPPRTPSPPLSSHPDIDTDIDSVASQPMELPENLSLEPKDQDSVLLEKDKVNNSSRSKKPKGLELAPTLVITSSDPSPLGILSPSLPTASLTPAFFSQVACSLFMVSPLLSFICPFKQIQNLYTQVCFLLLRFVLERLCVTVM
# Summary of the method: as §1
# [16] = molecular target: T10, ETV2 (Homo sapiens, UniProt O00321 1-342); details: protein: recombinant; tags: N-terminal GST; dsDNA, one strand shown
# T10 sequence: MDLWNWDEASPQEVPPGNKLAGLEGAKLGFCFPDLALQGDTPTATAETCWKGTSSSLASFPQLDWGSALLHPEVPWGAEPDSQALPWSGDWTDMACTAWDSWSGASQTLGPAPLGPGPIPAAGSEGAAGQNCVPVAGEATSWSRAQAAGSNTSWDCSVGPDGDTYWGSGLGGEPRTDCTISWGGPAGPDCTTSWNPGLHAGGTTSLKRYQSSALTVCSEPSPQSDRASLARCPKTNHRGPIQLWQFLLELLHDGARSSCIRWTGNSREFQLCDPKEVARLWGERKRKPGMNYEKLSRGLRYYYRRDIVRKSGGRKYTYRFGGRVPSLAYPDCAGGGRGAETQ
# Summary of the method: as §1
# [17] = molecular target: T11, ELF3 (Homo sapiens, UniProt P78545 1-371); details: protein: recombinant; tags: N-terminal GST; dsDNA, one strand shown
# T11 sequence: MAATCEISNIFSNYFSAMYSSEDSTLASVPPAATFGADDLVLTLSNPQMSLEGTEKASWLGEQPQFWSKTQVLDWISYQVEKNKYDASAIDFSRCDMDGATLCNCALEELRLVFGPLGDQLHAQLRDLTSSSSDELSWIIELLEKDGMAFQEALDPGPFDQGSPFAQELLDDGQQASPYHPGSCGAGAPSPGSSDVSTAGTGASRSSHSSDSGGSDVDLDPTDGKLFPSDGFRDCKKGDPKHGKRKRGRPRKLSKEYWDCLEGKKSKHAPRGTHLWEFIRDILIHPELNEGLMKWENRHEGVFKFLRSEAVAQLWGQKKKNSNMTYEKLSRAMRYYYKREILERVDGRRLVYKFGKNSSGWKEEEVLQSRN
# Summary of the method: as §1
# [18] = molecular target: CRX (Homo sapiens, UniProt O43186 1-299); details: protein: recombinant; tags: N-terminal GST; dsDNA, one strand shown
# Summary of the method: as §1
# [19] = molecular target: ETV1 (Homo sapiens, UniProt P50549 1-477); details: protein: recombinant; tags: N-terminal GST; dsDNA, one strand shown
# Summary of the method: as §1
# Chain of HSF1 (Q00613 whole entry): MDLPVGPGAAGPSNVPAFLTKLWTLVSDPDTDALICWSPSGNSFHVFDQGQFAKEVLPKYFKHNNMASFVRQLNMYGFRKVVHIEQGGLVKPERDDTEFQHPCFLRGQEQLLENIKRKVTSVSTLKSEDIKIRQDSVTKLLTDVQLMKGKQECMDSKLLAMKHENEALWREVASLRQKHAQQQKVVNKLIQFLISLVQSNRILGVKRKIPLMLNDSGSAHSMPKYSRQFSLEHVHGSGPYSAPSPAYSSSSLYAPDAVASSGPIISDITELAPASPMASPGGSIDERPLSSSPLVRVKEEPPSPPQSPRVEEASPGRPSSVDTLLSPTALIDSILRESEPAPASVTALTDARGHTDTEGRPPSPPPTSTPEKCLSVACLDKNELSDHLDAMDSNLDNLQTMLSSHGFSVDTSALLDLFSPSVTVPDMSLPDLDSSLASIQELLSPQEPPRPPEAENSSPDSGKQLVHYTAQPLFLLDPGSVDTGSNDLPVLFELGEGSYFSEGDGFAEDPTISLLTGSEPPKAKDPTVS
# Chain of ELF1 (P32519 whole entry): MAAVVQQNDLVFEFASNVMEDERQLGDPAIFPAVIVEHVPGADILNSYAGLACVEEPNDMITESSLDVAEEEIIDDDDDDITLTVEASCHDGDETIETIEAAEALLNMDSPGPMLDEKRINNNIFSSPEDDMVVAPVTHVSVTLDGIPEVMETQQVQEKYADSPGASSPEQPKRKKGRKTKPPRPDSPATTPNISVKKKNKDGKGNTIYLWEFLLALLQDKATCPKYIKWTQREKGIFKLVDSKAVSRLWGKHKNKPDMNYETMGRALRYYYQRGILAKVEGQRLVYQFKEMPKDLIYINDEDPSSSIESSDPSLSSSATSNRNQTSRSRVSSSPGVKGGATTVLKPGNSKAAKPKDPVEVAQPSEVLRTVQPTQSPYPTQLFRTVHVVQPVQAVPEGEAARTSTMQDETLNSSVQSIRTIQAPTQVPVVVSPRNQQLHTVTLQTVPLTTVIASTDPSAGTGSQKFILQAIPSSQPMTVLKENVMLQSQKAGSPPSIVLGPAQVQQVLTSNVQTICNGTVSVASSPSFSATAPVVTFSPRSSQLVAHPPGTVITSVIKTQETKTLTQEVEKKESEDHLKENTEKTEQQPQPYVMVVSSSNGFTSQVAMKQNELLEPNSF
# Chain of ETV1 (P50549 whole entry): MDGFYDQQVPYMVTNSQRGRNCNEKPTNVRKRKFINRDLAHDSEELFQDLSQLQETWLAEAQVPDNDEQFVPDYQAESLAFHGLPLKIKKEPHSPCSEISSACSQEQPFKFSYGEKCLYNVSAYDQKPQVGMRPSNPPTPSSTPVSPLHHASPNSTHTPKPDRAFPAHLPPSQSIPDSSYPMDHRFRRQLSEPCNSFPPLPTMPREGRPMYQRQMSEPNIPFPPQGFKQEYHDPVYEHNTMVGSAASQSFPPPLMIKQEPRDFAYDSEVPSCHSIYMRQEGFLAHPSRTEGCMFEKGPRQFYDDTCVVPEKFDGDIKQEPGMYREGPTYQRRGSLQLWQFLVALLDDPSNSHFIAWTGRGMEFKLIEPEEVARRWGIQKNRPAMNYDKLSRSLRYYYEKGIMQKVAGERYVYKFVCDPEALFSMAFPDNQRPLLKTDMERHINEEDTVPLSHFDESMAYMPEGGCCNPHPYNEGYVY
# Chain of CRX (O43186 whole entry): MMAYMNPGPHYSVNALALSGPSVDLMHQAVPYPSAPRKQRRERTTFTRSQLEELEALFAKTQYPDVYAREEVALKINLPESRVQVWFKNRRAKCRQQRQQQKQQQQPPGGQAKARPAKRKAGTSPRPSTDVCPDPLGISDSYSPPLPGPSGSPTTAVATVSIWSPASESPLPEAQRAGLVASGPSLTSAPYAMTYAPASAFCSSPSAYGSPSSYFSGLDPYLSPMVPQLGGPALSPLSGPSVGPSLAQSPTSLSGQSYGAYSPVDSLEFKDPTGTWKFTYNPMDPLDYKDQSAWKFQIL
# Chain of SPIB (Q01892 whole entry): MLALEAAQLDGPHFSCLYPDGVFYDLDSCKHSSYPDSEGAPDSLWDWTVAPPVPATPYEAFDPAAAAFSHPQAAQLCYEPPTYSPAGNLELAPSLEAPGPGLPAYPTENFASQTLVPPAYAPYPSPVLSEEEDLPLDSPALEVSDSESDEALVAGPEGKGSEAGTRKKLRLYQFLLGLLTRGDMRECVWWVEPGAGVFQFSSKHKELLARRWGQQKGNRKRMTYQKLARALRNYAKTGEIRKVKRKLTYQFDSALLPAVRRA
# Chain of ETV5 (P41161 whole entry): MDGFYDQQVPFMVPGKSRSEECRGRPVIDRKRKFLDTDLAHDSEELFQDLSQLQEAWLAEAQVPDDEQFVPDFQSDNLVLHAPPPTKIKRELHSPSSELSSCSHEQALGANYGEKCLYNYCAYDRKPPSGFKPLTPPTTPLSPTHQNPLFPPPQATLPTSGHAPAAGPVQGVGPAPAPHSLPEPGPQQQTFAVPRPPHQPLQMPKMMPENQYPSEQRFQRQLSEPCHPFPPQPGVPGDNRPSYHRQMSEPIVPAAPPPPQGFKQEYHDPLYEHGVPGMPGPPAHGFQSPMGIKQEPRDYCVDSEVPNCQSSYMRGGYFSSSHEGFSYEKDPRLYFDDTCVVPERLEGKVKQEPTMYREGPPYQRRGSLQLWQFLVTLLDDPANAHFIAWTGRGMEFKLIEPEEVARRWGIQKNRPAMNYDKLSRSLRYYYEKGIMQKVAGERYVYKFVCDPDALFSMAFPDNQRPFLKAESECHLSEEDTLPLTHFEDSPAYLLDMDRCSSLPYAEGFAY
# Chain of ELF4 (Q99607 whole entry): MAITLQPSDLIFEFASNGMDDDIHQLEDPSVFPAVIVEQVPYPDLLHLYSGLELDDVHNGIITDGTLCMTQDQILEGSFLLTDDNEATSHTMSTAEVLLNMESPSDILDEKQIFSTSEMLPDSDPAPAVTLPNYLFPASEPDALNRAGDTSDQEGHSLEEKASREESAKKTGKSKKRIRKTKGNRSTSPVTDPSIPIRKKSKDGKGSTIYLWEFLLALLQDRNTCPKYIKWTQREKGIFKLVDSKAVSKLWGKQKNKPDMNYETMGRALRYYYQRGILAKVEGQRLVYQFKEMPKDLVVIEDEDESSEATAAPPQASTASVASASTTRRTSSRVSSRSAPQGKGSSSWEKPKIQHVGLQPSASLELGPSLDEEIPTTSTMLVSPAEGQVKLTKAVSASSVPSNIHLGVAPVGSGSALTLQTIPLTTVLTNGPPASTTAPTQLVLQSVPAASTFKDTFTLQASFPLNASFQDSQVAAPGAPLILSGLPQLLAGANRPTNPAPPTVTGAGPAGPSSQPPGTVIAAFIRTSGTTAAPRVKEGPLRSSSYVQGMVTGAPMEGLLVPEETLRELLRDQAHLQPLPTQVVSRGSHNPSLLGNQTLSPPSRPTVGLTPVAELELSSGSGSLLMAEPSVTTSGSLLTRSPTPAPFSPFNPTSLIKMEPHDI
sequence,measurement,setting,value
AACCCC,binding signal,[1],"1.08 fold enrichment (6-mer frequency, TF over GST control)"
same,binding signal,[2],"1.17 fold enrichment (6-mer frequency, TF over GST control)"
same,binding signal,[3],"1.1 fold enrichment (6-mer frequency, TF over GST control)"
same,binding signal,[4],"1.17 fold enrichment (6-mer frequency, TF over GST control)"
same,binding signal,[5],"1.16 fold enrichment (6-mer frequency, TF over GST control)"
same,binding signal,[6],"1.21 fold enrichment (6-mer frequency, TF over GST control)"
same,binding signal,[7],"1.12 fold enrichment (6-mer frequency, TF over GST control)"
same,binding signal,[8],"1.18 fold enrichment (6-mer frequency, TF over GST control)"
same,binding signal,[9],"1.14 fold enrichment (6-mer frequency, TF over GST control)"
same,binding signal,[10],"1.24 fold enrichment (6-mer frequency, TF over GST control)"
same,binding signal,[11],"1.14 fold enrichment (6-mer frequency, TF over GST control)"
same,binding signal,[12],"1.03 fold enrichment (6-mer frequency, TF over GST control)"
same,binding signal,[13],"1.33 fold enrichment (6-mer frequency, TF over GST control)"
same,binding signal,[14],"1.29 fold enrichment (6-mer frequency, TF over GST control)"
same,binding signal,[15],"1.36 fold enrichment (6-mer frequency, TF over GST control)"
same,binding signal,[16],"1.18 fold enrichment (6-mer frequency, TF over GST control)"
same,binding signal,[17],"1.22 fold enrichment (6-mer frequency, TF over GST control)"
same,binding signal,[18],"1.21 fold enrichment (6-mer frequency, TF over GST control)"
same,binding signal,[19],"1.08 fold enrichment (6-mer frequency, TF over GST control)"
